Assay outcomes from PubChem BioAssay.
Shown are actives, neighbours in structure and some others; about 1.3% of the full set was active somewhere.
BJeLR viability – BJeLR cell viability loss; actives 0.17% (n = 300,000); inhibition, % (no concentration beside the values); BJeLR (HRASV12) viability, CellTiter-Glo ATP luminescence, 48 h; in the data active = inhibition above about 50%
Sa ugtP lethal – compounds lethal to S. aureus RN4220 ugtP deletion mutant | AID 1259309 | OD600 growth, 16 h | growth inhibition, % (no concentration beside the values) | actives 0.54% (n = 330,000); in the data active = growth inhibition above about 68%
PfHsp40 yeast – compounds rescuing yeast from Plasmodium falciparum HSP40 toxicity. actives 0.68% (n = 340,000). S. cerevisiae expressing PfHsp40, growth rescue, ATP luminescence. growth rescue, % at 12.5 µM. AID 504582; in the data active = growth rescue above about 28%, passing the limit was not always enough;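 note: yeast W303a lacking pdr1 and pdr3 grown in galactose medium; growth measured after three days at 30 °C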
3CLpro inhibitor – SARS-CoV 3CLpro protease inhibition. recombinant SARS-CoV 3CLpro, quenched FRET peptide cleavage. inhibition, % at 6 µM. actives 0.14% (n = 290,000); in the data active = inhibition above about 12%
Sa RN4220 lethal – kills Staphylococcus aureus RN4220; S. aureus RN4220 growth, OD600, 16 h; inhibition, % (concentration not given with the values); actives 0.33% (n = 330,000); AID 1259311; in the data active = inhibition above about 85%
Large screens that a line does not name were inactive; ! = not confirmed by another sample.

COC(=O)c1ccccc1NC(=O)COC(=O)c1ccccc1N=Nc1ccc(N(C)C)cc1	PfHsp40 yeast 73
CCCOc1ccccc1C1CC(=O)NC(C)=C1C(=O)OCC(C)C (stereo unspecified)	none
CC(C)(C)C(=O)C(Cl)C(=O)Nc1ccccc1 (stereo unspecified)	PfHsp40 yeast 275
C/C(=C\c1ccccc1)CN1CCN(c2ccccc2)CC1	none
C[C@@H]1CC[C@@]23COC(=O)C2=CCC[C@@H]3[C@@]1(C)CC/C(=C/CO)CO	none (no result: BJeLR viability, 3CLpro inhibitor)
COc1ccc(NC(=O)CN2CCN(CC(=O)Nc3ccc(F)cc3)CC2)c(OC)c1	none
CC(c1ccccc1)N1C(=O)c2ccc(C(=O)Nc3ccc(Br)cc3C(=O)O)cc2C1=O (stereo unspecified)	Sa ugtP lethal 92.0, Sa RN4220 lethal 100.5
CCOc1ccc(C(=O)NC2C(=O)N3C(C(=O)O)=C(COC(C)=O)CSC23)cc1OCC (stereo unspecified)	none (no result: BJeLR viability, 3CLpro inhibitor)
FC(F)(F)c1nc(SCc2ccc(Cl)cc2Cl)n[nH]1	Sa ugtP lethal 83, PfHsp40 yeast 299
Cc1ccc(-n2c(C)cc(C(=O)NS(=O)(=O)c3ccc(C)cc3)c2C)cc1	Sa ugtP lethal 98.2
CC12CC3(C)CC(C)(C1)CC(NC(=O)N1CCCC1)(C2)C3	PfHsp40 yeast 310
Cc1nc(-c2nnc(SCC(=O)Nc3ccc(Cl)cc3)n2C)cs1	none
CC(C)(C)c1ccc(C(=O)NC(=S)Nc2ccc(N3CCOCC3)cc2)cc1	none
O=c1ccc(N=Nc2ccccc2)ccc1O	PfHsp40 yeast 102.0
N#Cc1ccc(C(=O)OCC(=O)NC2CCCC2)cc1	none
Cc1nnc(SCC2=C(C(=O)O)N3C(=O)C(NC(=O)COc4ccccc4)C3SC2)s1 (stereo unspecified)	Sa ugtP lethal 100.6, Sa RN4220 lethal 100.4 (no result: BJeLR viability, 3CLpro inhibitor)
Cc1ccc(CNC(=O)C2CC(=O)OC23CCCC3)c(C)c1 (stereo unspecified)	none
CCOC(=O)/C(C#N)=C/c1c(N2CCN(C)CC2)nc2ccccn2c1=O	none
CCCOC(=O)CC1C(=O)NCCN1Cc1cc(OC)cc(OC)c1 (stereo unspecified)	PfHsp40 yeast 40
O=[N+]([O-])c1ccc(Sc2nc3ccccc3o2)c([N+](=O)[O-])c1	none
N#Cc1c(N)nc2c(c1-c1ccccc1)CCCC2	none
O=C(Cc1cccs1)Nc1cccc(-c2nc3cc4ccccc4cc3[nH]2)c1	PfHsp40 yeast 77
CC(C)c1ccc(S(=O)(=O)/N=C2/C=C(Sc3ncn[nH]3)C(=O)c3ccccc32)cc1	none (no result: BJeLR viability, Sa ugtP lethal, Sa RN4220 lethal)
COc1cccc(CSc2nnc(C(F)(F)F)n2Cc2ccc(F)cc2)c1	none
CCOc1cc(/C=C2\SC(=S)N(NS(=O)(=O)c3ccccc3)C2=O)ccc1O	none
CC(=O)NC1=NN(C(C)=O)C(C)(c2cccc([N+](=O)[O-])c2)S1 (stereo unspecified)	none
C=CCCCCCCCCC(=O)N1CCN(c2cc3c(cc2F)c(=O)c(C(=O)O)cn3CC)CC1	Sa ugtP lethal 93
COc1ccc(C#Cc2c(C=O)n(C)c3ccccc23)cc1	Sa ugtP lethal 100 (no result: BJeLR viability, 3CLpro inhibitor)
N#CC(C#N)=C1C=CC=CN1/C(=C\c1ccco1)C(=O)c1ccc(-c2ccccc2)cc1	PfHsp40 yeast 56 (no result: BJeLR viability)
N#C/C(=C\c1ccc(O)c(O)c1)C(=O)NCCCc1ccccc1	none (no result: Sa ugtP lethal, Sa RN4220 lethal)
Cc1ccc(Oc2ccc(Cl)cc2N)cc1	none
C=CCn1c(SCCOc2ccc(OC)cc2)nnc1C(C)NC(=O)c1ccc(OC)cc1 (stereo unspecified)	none
CCn1cc(C(=O)O)c(=O)c2cc(F)c(N3CCN(C(=S)NC(=O)c4cc(OC)cc(OC)c4)CC3)cc21	Sa ugtP lethal 99, Sa RN4220 lethal 100
CCN1CCN(c2ccc(S(=O)(=O)N3CCOCC3)cc2N)CC1	none (no result: BJeLR viability, 3CLpro inhibitor)
CC1(C)SC2C(NC(=O)COc3ccccc3)C(=O)N2C1C(=O)OCc1ccccc1 (stereo unspecified)	Sa ugtP lethal 100, Sa RN4220 lethal 100 (no result: BJeLR viability, PfHsp40 yeast, 3CLpro inhibitor)
CC(C)C(=O)Nc1cccc(NC(=S)NC(=O)c2ccccc2Cl)c1	none
CC(=O)OCC1=C(C(=O)O)N2C(=O)C(NC(=O)COc3ccc(F)cc3)C2SC1 (stereo unspecified)	Sa ugtP lethal 100.6, Sa RN4220 lethal 100.5 (no result: BJeLR viability, 3CLpro inhibitor)
O=C(CCN1C(=O)c2ccccc2S1(=O)=O)Nc1ccccc1O	none
Cc1nnc(SCC(=O)NNC(=O)COc2ccc(Cl)cc2)s1	none
O=C(O)C(Cc1ccccc1)N1C(=O)c2c(Cl)c(Cl)c(Cl)c(Cl)c2C1=O (stereo unspecified)	Sa ugtP lethal 86! (no result: 3CLpro inhibitor)
CCCCCCCN(C(=O)CCl)c1cccc(C)c1	BJeLR viability 92, Sa ugtP lethal 87
Cc1ccc(O)c(C(=O)CC(=O)c2ccc(C(C)(C)C)cc2)c1	Sa ugtP lethal 100, Sa RN4220 lethal 99
Oc1ccc(/C=N/Nc2ccnc3cc(Cl)ccc23)c(O)c1O	none (no result: Sa ugtP lethal, Sa RN4220 lethal)
CCN(CC)CC(O)COc1ccccc1C(=O)CCc1ccccc1 (stereo unspecified)	none
Cn1ccsc1=NC(=O)c1ccc([N+](=O)[O-])o1	PfHsp40 yeast 248
CCOc1ccc2c(c1)C(NC(C)=O)C(=O)N2CCN1CCOCC1 (stereo unspecified)	none
CCC1CCC(C(=O)NC(C(=O)NCCCN2CCCCC2C)C(C)C)CC1 (stereo unspecified)	none
COC(=O)c1sccc1NN=Cc1cccc(Oc2ccccc2)c1	none (no result: BJeLR viability, PfHsp40 yeast, 3CLpro inhibitor)
O=C1C=C(c2cccs2)C[C@H](c2ccccc2)[C@H]1n1nnc([N+](=O)[O-])n1	BJeLR viability 83, Sa ugtP lethal 98
COc1ccc(N(C(=O)c2ccco2)S(=O)(=O)c2cccs2)cc1	none
CC(=O)OCC1=C(C(=O)O)N2C(=O)[C@@H](NC(=O)Cc3cccs3)[C@H]2SC1	Sa ugtP lethal 99, Sa RN4220 lethal 99
CSc1nc2ccc(NC(=O)c3cccs3)cc2s1	PfHsp40 yeast 158.0 (no result: BJeLR viability, 3CLpro inhibitor)
O=C(Nc1cccc(-c2nc3ccccc3s2)c1)c1cc(=O)c2ccccc2o1	none
C/C(=N\Nc1nccnc1Cl)c1c(F)c(F)c(F)c(F)c1F	PfHsp40 yeast 59 (no result: Sa ugtP lethal, Sa RN4220 lethal)
COc1ccc(CNS(=O)(=O)c2cc3c(cc2Cl)NC(=O)CO3)cc1	none
O=C(C[n+]1cc(Br)cc2ccccc21)c1ccccc1	PfHsp40 yeast 49
Cc1cccc(NS(=O)(=O)c2ccc(NC(=O)CN(c3cc([N+](=O)[O-])ccc3C)S(C)(=O)=O)cc2)c1	BJeLR viability 69 (no result: Sa ugtP lethal, Sa RN4220 lethal)
Cc1ccc2[nH]c3c(c2c1)CCCC3C(N)=O (stereo unspecified)	none
CCOc1ccc(/C=C2\SC(=S)NC2=O)cc1OC	Sa ugtP lethal 88
CS(=O)(=O)N1CCC(C(=O)N2CCc3ccccc3C2)CC1	none
COc1ccc(-c2coc3cc(O)cc(O)c3c2=O)cc1	PfHsp40 yeast 199
CCOC(=O)CN1C(=O)N[C@@H](c2cccc(F)c2)C(C(=O)OC)=C1C	PfHsp40 yeast 40 (no result: Sa ugtP lethal, 3CLpro inhibitor, Sa RN4220 lethal)
